From PubChem BioAssay AID492992 (Johns Hopkins Ion Channel Center, 2010) come the findings set out here.

Out of some 4,900 compounds screened, about 2,100 (43%) were called active.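 The calls were made as follows: active = thallium signal inhibited by more than 5 SD of the compound-free buffer control wells, on both duplicate plates; inactive = the rest.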 So high a share suggests a set chosen from earlier hits. A selection follows.

The test deals with Potassium channel subfamily K member 9 (Homo sapiens) (UniProt Q9NPC2). The experiment in a line: KCNK9 potassium channel inhibitors, confirmation, HEK293 cells, thallium flux, duplicate (AID 492992).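 As to inhibition: 0% = assay buffer control wells without compound.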 The conditions noted are these: FluxOR thallium flux fluorescence, at 10 µM; hits give high values.
Potassium channel subfamily K member 9 (Homo sapiens), sequence (Q9NPC2 whole entry, looked up): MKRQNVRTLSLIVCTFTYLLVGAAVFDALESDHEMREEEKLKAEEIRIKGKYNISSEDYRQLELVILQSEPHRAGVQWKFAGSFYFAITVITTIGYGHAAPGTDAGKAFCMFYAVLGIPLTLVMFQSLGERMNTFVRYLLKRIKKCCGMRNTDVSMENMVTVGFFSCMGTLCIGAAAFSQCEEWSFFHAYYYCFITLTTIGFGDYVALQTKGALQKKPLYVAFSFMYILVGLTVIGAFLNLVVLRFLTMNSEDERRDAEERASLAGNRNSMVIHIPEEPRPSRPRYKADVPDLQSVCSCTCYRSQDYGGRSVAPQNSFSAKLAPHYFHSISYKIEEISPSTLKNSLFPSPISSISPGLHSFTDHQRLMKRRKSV
One may read the inhibition as the relative decrease from the control value, in per cent. `Cc1ccc(OCc2cc(C(=O)N(C)CCc3ccccc3)no2)cc1C`: the inhibition result is “inactive”. Take `O=C(NNc1ccccc1Cl)C(O)(c1cccc(C(F)(F)F)c1)c1cccc(C(F)(F)F)c1`: the inhibition was 44% (active). For the compound `COc1ccc(CCNC(=O)c2ccccc2OCc2ccccc2)cc1`, the inhibition was 64% (active). Next, `C[C@@]12C(=O)N(c3cccc(Br)c3)C(=O)N1[C@H](c1ccc(Cl)cc1)[C@@H]1C(=O)N(C3CCCCC3)C(=O)[C@@H]12`: “inactive”. Next, `COc1cccc(COc2ccc(N(C)S(=O)(=O)c3ccccc3)cc2)c1`: 50% (active); `COc1cccc(-c2cnc(OC(C)(C)C)nc2OC(C)(C)C)c1`: “inactive”. Next, `Cc1cc(C=O)c(C)n1-c1ccc(NC2CCCCC2)c([N+](=O)[O-])c1`: 63% (active); `CN(c1ccccc1)S(=O)(=O)c1cccc(NC(=O)Cc2c(F)cccc2Cl)c1`: 67.5% (active). For the compound `O=C(NCc1ccco1)c1ccc(NS(=O)(=O)c2cccc([N+](=O)[O-])c2)cc1`, the inhibition entry is “inactive”. For the compound `O=C1CC(c2ccccc2)=NN1c1ccc([N+](=O)[O-])cc1`, the inhibition entry was “inactive”. The value for `COc1ccc(-c2n[nH]c3c2CN(C(=O)c2ccc(F)cc2)CC3)cc1` was “inactive”; that for `Cc1ccc(C(=O)/C=C/c2c(C)nn(-c3ccccc3)c2Cl)cc1` was “inactive”; that for `O=C(COC(=O)c1ccccc1)Nc1ccccc1Sc1ccccc1` was 35% (active). Consider `Cc1ccc(C(=O)c2c(NC(=O)c3ccncc3)sc3c2CCCC3)cc1`, for which the inhibition result is “inactive”.

`Brc1ccc(C2CC(c3ccccc3)=Nc3ccccc3N2)cc1` (configuration not stated): the inhibition was 61.5% (active).

Consider `O=C1N=C2SCCN2/C1=C\c1c(Cl)cccc1Cl`, for which the inhibition entry is “inactive”. The value for `Cc1csc(Nc2ccc(Cl)cc2)[n+]1-c1ccc(Cl)cc1` was “inactive”; that for `O=C(NC1Cc2ccccc2C1)c1cc(COc2cccc(C(F)(F)F)c2)on1` was “inactive”. Next, `COc1ccc(NC(=O)CN(C)CC(=O)Nc2cccc(C(F)(F)F)c2)cc1`: 44.5% (active); `CCCCNC(=S)N/N=C1\CCCCc2ccccc21`: “inactive”. The value for `COc1ccc(/C=C2\CCc3ccccc3C2=O)c(OC)c1OC` was “inactive”. In the case of `Cc1cc(OC(C)C(=O)Nc2ccc(S(=O)(=O)Nc3onc(C)c3C)cc2)cc(C)c1Cl` (configuration not stated), the inhibition result is “inactive”. Take `CCOC(=O)N/N=C/c1cn(Cc2ccccc2Cl)c2ccccc12`: the inhibition entry was “inactive”.

In the case of `C/C(=N\NC(=S)Nc1ccc(C)cc1)c1cc2ccccc2o1`, the inhibition entry is “inactive”.

As to `CC1CCN(C(=S)c2ccc(-c3ccc(Cl)cc3Cl)o2)CC1`, the inhibition result is “inactive”. Next, `O=C(OCC(=O)N(CCc1ccccc1)Cc1ccccc1)c1ccccc1[N+](=O)[O-]`: 58.5% (active).

For `CCCCN(CC)C(=O)C1CCCN(S(=O)(=O)c2cccc3nsnc23)C1` (configuration not stated), the inhibition entry was “inactive”.
